BAZ2B inh: blocks human BAZ2B; Q9UIF8; AlphaScreen BAZ2B-H3K14Ac peptide displacement; Potency, µM (titrated, usually from 114 µM), usual class: inhibitors; 360,000 compounds, 4.4% hits; AID 504333; also: nearly all actives have a fitted effect of over 60% in size
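In this displacement format the biotinylated H3(5-23) peptide acetylated at Lys14 serves as ligand at 50 nM, with BAZ2B at 50 nM in PBS pH 7.4 containing 0.01% Tween-20. Donor and acceptor beads are 10 ug/mL final.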
JMJD2A Tudor inh: blocks the human JMJD2A Tudor domain; AlphaScreen JMJD2A-Tudor / H3K4me3 peptide binding; Potency, µM (doses to about 114 µM), hits mostly inhibitors; O75164; 390,000 compounds, 4.4% hits; also: nearly all actives have a fitted effect of over 50% in size
L3MBTL1 block: inhibitors of human L3MBTL1 | AlphaScreen L3MBTL1–H3K9me1 peptide binding | 230,000 compounds, 0.66% hits | Potency, µM (highest dose often 57.1 µM), usual class: inhibitors | Q9Y468; also: nearly all actives have a fitted effect of over 60% in size
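First, the protein-peptide complex forms for 30 min at room temperature (L3MBTL1 50 nM, biotinylated H3K9me1 peptide 75 nM). Next, compounds are pin-transferred and incubated 30 min. Finally, AlphaScreen beads are added and read after 30 min.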
Sfp inh: Sfp phosphopantetheinyl transferase inhibition; Potency, µM, actives largely listed as inhibitors; Q9F4F7; Biochemical Sfp PPTase activity, qHTS; AID 1490; 310,000 compounds, 3.5% hits;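 also: the enzyme is Sfp with the accession as filed and its product quenches rhodamine fluorescence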
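Sfp 15 nM + cpd, 15 min RT; start w/ rhodamine-CoA 5 uM, BHQ-2-YbbR 12.5 uM (final); 50 mM Hepes pH 7.6, 10 mM MgCl2, 0.01% NP-40, 0.01% BSA; read 525/598 nm at 0 and 30 min.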
HP1b binding inh: blocks HP1-beta chromodomain binding to methylated histone tails. P83916. AlphaScreen HP1-beta / biotin-H3K9me3 peptide binding. Potency, µM (series often up to 114 µM), usual class: inhibitors. 390,000 compounds, 0.56% hits. AID 540317; also: nearly all actives have a fitted effect of over 70% in size
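AlphaScreen: HP1-beta (50 nM) preformed 30 min with biotin-H3(1-18)K9me3 peptide (50 nM) in PBS pH 7.4, 0.01% Tween-20. Compound added for 30 min at RT, then streptavidin donor/nickel chelate acceptor beads (10 ug/mL) for 30 min.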
G9a block: inhibitors of human histone lysine methyltransferase G9a; Q96KQ7; G9a H3K9 monomethylation, AlphaScreen, 2 h; Potency, µM (titrated, usually from 102 µM), actives largely listed as inhibitors; 350,000 compounds, 8.8% hits; AID 504332; also: nearly all actives have a fitted effect of over 75% in size
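G9a (20 nM) was preincubated 15 min with compound, then reacted 2 h at room temperature with 500 nM biotin-H3K9 peptide and 20 µM SAM. Monomethyl-H3K9 detected by AlphaScreen using anti-H3K9me1 antibody.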
Large screens that a line does not name were inactive; ! = not active in a repeat. An excerpt weighted towards active compounds, which were near 12% of everything screened. Calls follow the shape of the dose curve; as a rule, active = well fitted curve in the direction sought with a large enough effect; inconclusive = small, poorly fitted or top-dose-only effect, or another doubt; inactive = no such curve, though single readings can be large; an effect the other way counts as inactive or inconclusive.

O=C1c2c(O)cc(O)cc2OC(c2ccc(O)c(O)c2)C1O (stereo unspecified)	G9a block inconclusive (no result: BAZ2B inh, JMJD2A Tudor inh, L3MBTL1 block, HP1b binding inh)
Cc1ccc2c3c(cccc13)-c1ccccc1C2=O	Sfp inh inconclusive
CCCCN(CC)CCNC(=S)Nc1ccc2nc(N3CCN(C)CC3)cc(C)c2c1	G9a block inconclusive (no result: L3MBTL1 block)
Cc1oc(C(C)(C)C)cc1C(=O)Nc1cccc(/C=C\C(=O)O)c1	BAZ2B inh inconclusive
CCCCCCCc1nc2sc3c(c2c(=O)n1N)CC(C)(C)OC3	none
C=CCN=C1NN=C(c2cc(C)n(CC=C)c2C)CS1	BAZ2B inh inconclusive, JMJD2A Tudor inh inconclusive, G9a block inconclusive
Cc1cc(C)cc(N=C2SC(CC(=O)Nc3ccccc3)C(=O)N2CCN2CCOCC2)c1 (stereo unspecified)	BAZ2B inh inconclusive, JMJD2A Tudor inh inconclusive, G9a block 50.1µM
CCCCc1nc2sc3c(=O)[nH]c(=S)[nH]c3c2c2c1CCC2	JMJD2A Tudor inh 20µM (no result: BAZ2B inh, L3MBTL1 block, Sfp inh, G9a block)
O=C(c1cccs1)N1CCN(Cc2cccc([N+](=O)[O-])c2)CC1	BAZ2B inh 28µM, JMJD2A Tudor inh 20µM, HP1b binding inh inconclusive, G9a block 11µM
O=C(O/N=C\c1ccc(N2CCCCC2)c([N+](=O)[O-])c1)c1cccc(C(F)(F)F)c1	BAZ2B inh inconclusive, JMJD2A Tudor inh inconclusive, HP1b binding inh inconclusive, G9a block 5µM
Cn1cccc1Cc1nnc(SCC(=O)NC2CCCCC2)n1-c1ccc(F)cc1	G9a block inconclusive (no result: L3MBTL1 block)
CC(C)(C)OC(=O)N1CCC(c2cc(=O)n3[nH]cc(C(=O)NC4CCCC4)c3n2)CC1	G9a block 56µM (no result: L3MBTL1 block)
CCc1nnc(NC(=O)CSc2nnc(-c3ccccc3O)n2CC)s1	G9a block inconclusive (no result: L3MBTL1 block)
Nc1scc2c(C(=O)O)nn(-c3ccccc3)c(=O)c12	BAZ2B inh inconclusive, JMJD2A Tudor inh 79µM (no result: Sfp inh)
Cc1cccc(CNc2cc(-c3ccoc3)ncn2)c1	Sfp inh 14µM (no result: BAZ2B inh, JMJD2A Tudor inh, L3MBTL1 block, HP1b binding inh, G9a block)
CCOC(=O)C1CCCN(C2CC(=O)N(c3cccc(C)c3)C2=O)C1 (stereo unspecified)	BAZ2B inh inconclusive, JMJD2A Tudor inh inconclusive, G9a block 28.2µM
Cc1ccc(-n2c(Cc3ccccc3)n[nH]c2=S)c(C)c1	JMJD2A Tudor inh 18µM, G9a block inconclusive
CSc1ccc(S(=O)(=O)Nc2ccc(OCC(=O)N3CCOCC3)cc2)cc1	G9a block 11µM
Cc1ccc(Nc2nnc(SC3CCOC3=O)s2)cc1 (stereo unspecified)	G9a block 10µM
CCCCN=C1NN=C(c2cc3ccccc3o2)CS1	JMJD2A Tudor inh inconclusive, HP1b binding inh inconclusive, G9a block inconclusive
Cc1nc(N2CCCCC2)c2sc(=S)n(C)c2n1	G9a block inconclusive
COc1ccc(N2CCN(C(=O)CCc3c[nH]c4ccccc34)CC2)cc1	BAZ2B inh inconclusive, G9a block 56µM
CCN(CC)CCN(C(=O)c1ccc(S(=O)(=O)N2CCCCC2)cc1)c1nc2cc3c(cc2s1)OCO3	BAZ2B inh inconclusive, JMJD2A Tudor inh inconclusive, G9a block 50µM
S=c1[nH]nc(-c2ccccn2)n1/N=C/c1cccs1	BAZ2B inh 8.9µM, JMJD2A Tudor inh 3.5µM, L3MBTL1 block 28µM, G9a block 3.2µM
O=C(c1cc2c(=O)n3ccccc3nc2s1)N1CCc2ccccc2C1	Sfp inh inconclusive, G9a block 39.8µM (no result: JMJD2A Tudor inh, HP1b binding inh)
C/C(=N/Nc1ncc(C(F)(F)F)cc1Cl)c1ccncc1	Sfp inh 56µM
Cc1ccc(N/N=C(\Cc2nc3ccccc3[nH]2)c2ccccc2)cc1	BAZ2B inh inconclusive, JMJD2A Tudor inh inconclusive, HP1b binding inh inconclusive, G9a block 7.08µM
Cc1[nH]c(=S)c(C#N)c(C)c1Cc1ccccc1	JMJD2A Tudor inh inconclusive, Sfp inh 18µM, G9a block inconclusive
Cc1cc[n+](-c2[nH]c(=O)sc2/C=N/N=C(\[O-])c2ccccc2)cc1C	BAZ2B inh inconclusive, G9a block 50µM
O=C(CSc1nc2nn(-c3ccccc3)c(=O)c-2c2n1CCCCC2)c1ccc(O)c(O)c1	BAZ2B inh 10µM, JMJD2A Tudor inh 11.2µM, L3MBTL1 block 8.91µM, HP1b binding inh 28.2µM (no result: Sfp inh)
CCOC(=O)N1CCN(C(=O)c2cn(CC)c3cc(N4CCN(C)CC4)c(F)cc3c2=O)CC1	G9a block 14.1µM (no result: JMJD2A Tudor inh, HP1b binding inh)
CCCCc1ccc(S(=O)(=O)NNC(=S)NCc2ccco2)cc1	none
COc1cccc(C2=Nn3c(nnc3-c3ccc(OC)cc3OC)SC2)c1	none (no result: BAZ2B inh, L3MBTL1 block, HP1b binding inh, G9a block)

Screens as filed in PubChem.
